By AC50 is commonly meant the concentration at which the activity in the assay is half-maximal.

For 3 compounds, outcome and AC50 results are on record in PubChem BioAssay (EPA / NIEHS).

Active and inactive are the calls of the source. The calls were made as follows: active = hit-call score of the fitted dose curve at least 0.9, where 1 is the maximum; inactive = score below 0.9.

Holding throughout (settings): mRNA level, 48 h; actives raise or lower the signal
Read-out in assay [1]: Glutathione S-Transferase (GSTA2), GSTA2 (gene 2939)
Briefly: LTEA_HepaRG_GSTA2: Life Technologies and Expression Analysis (LTEA) Assay for Glutathione S-Transferase (GSTA2) using HepaRG (AID 2283497). In a few lines: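 qRT-PCR readout of GSTA2 transcript, normalized to three housekeeping genes, fitted bidirectionally against 0.5% DMSO baseline. Differentiated HepaRG cells received compound for 48 h at 8 concentrations (top 100 uM, half-log steps).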

Read-out in assay [2]: Glutamate-cysteine ligase catalytic (GCLC), GCLC (gene 2729)
The assay is described as follows: LTEA_HepaRG_GCLC: Life Technologies and Expression Analysis (LTEA) Assay for Glutamate-cysteine ligase catalytic (GCLC) using HepaRG (AID 2283498). The procedure, abridged:
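HepaRG, 48 h exposure, 8-pt half-log series from 100 uM, 0.5% DMSO vehicle; TaqMan qRT-PCR for GCLC mRNA, housekeeping-normalized; bidirectional curve fit vs DMSO baseline.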

Read-out in assay [3]: growth arrest and DNA damage 45 (GADD45G), GADD45G (gene 10912)
The assay is described as follows: LTEA_HepaRG_GADD45G: Life Technologies and Expression Analysis (LTEA) Assay for growth arrest and DNA damage 45 (GADD45G) using HepaRG (AID 2283499). In a few lines:
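Gain or loss of GADD45G mRNA, quantified by TaqMan qRT-PCR against three housekeeping genes, is fitted in both directions relative to 0.5% DMSO. Human HepaRG cultures receive test chemical for 48 h at up to 100 uM.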

Read-out in assay [4]: Glutamate-cysteine ligase regulatory (GCLM), GCLM (gene 2730)
Briefly: LTEA_HepaRG_GCLM: Life Technologies and Expression Analysis (LTEA) Assay for Glutamate-cysteine ligase regulatory (GCLM) using HepaRG (AID 2283500). The procedure, abridged: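 HepaRG, 48 h dosing, 100 uM top, half-log x8, 0.5% DMSO vehicle. Readout: GCLM mRNA by TaqMan qRT-PCR, housekeeping-normalized (ACTB/GAPDH/POLR2A). Curves fit bidirectionally vs DMSO baseline.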

Read-out in assay [5]: Heat shock 70 kDa protein 1 (HSPA1A), gene 3303
The assay is described as follows: LTEA_HepaRG_HSPA1A: Life Technologies and Expression Analysis (LTEA) Assay for Heat shock 70 kDa protein 1 (HSPA1A) using HepaRG (AID 2283502). In a few lines:
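HepaRG, 48 h exposure, 8-pt half-log CRC from 100 uM in 0.5% DMSO, duplicates. Readout: TaqMan qRT-PCR of HSPA1A mRNA, housekeeping-normalized (ACTB/GAPDH/POLR2A). Bidirectional fit vs 0.5% DMSO baseline.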

Read-out in assay [6]: 3-Hydroxy-3-Methylglutaryl-CoA Synthase 2 (HMGCS2), HMGCS2 (gene 3158)
The assay is described as follows: LTEA_HepaRG_HMGCS2: Life Technologies and Expression Analysis (LTEA) Assay for 3-Hydroxy-3-Methylglutaryl-CoA Synthase 2 (HMGCS2) using HepaRG (AID 2283504). In a few lines:
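HepaRG, plated 48 h then switched to serum-free induction media; cmpd 8-pt, max 100 uM, 1/2-log, 0.5% DMSO, n=2, 48 h. HMGCS2 mRNA by Fluidigm TaqMan qRT-PCR, ACTB/GAPDH/POLR2A norm; bidirectional fit vs DMSO.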

Read-out in assay [7]: HGF (gene 3082)
Briefly: LTEA_HepaRG_HGF: Life Technologies and Expression Analysis (LTEA) Assay for Hepatocyte Growth Facto (HGF) using HepaRG (AID 2283505). In a few lines: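 Read-out is HGF transcript level by qRT-PCR, normalized to three housekeeping genes, fitted bidirectionally against 0.5% DMSO vehicle. Human HepaRG cells received test chemicals for 48 h at up to 100 uM.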

Read-out in assay [8]: Insulin Like Growth Factor 1 (IGF1), IGF1 (gene 3479)
The assay is described as follows: LTEA_HepaRG_IGF1: Life Technologies and Expression Analysis (LTEA) Assay for Insulin Like Growth Factor 1 (IGF1) using HepaRG (AID 2283506). The procedure, abridged: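 qRT-PCR readout of IGF1 mRNA, normalized to three housekeeping genes, after 48 h chemical exposure of HepaRG cells. Concentrations: 8-point half-log series, top 100 uM, 0.5% DMSO vehicle. Gain or loss fitted against DMSO baseline.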

Read-out in assay [9]: Intercellular Adhesion Molecule 1 (ICAM1), ICAM1 (gene 3383)
Briefly: LTEA_HepaRG_ICAM1: Life Technologies and Expression Analysis (LTEA) Assay for Intercellular Adhesion Molecule 1 (ICAM1) using HepaRG (AID 2283507). The procedure, abridged: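 Readout is qRT-PCR mRNA level, normalized to three housekeeping genes and fitted bidirectionally against 0.5% DMSO vehicle. Human HepaRG cultures received compound for 48 h, top concentration 100 uM with half-log dilutions.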

Read-out in assay [10]: Insulin-like growth factor-binding protein 1 (IGFBP1), IGFBP1 (gene 3484)
The assay is described as follows: LTEA_HepaRG_IGFBP1: Life Technologies and Expression Analysis (LTEA) Assay for Insulin-like growth factor-binding protein 1 (IGFBP1) using HepaRG (AID 2283508). In a few lines:
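Thawed HepaRG cells are plated for 48 h, switched to serum-free induction medium, then dosed in duplicate for another 48 h (100 uM top, half-log steps). Lysates in RLT go to qRT-PCR, and gain or loss of signal is fitted relative to vehicle.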

Read-out in assay [11]: Interleukin 6 (IL6), IL6 (gene 3569)
Briefly: LTEA_HepaRG_IL6: Life Technologies and Expression Analysis (LTEA) Assay for Interleukin 6 (IL6) using HepaRG (AID 2283509). In a few lines: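 qRT-PCR read-out of IL6 transcript, normalized to three housekeeping genes, after 48 h chemical exposure of HepaRG cells; 8-point half-log series, top 100 uM, 0.5% DMSO vehicle. Bidirectional curve fitting against DMSO baseline.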

Read-out in assay [12]: Interleukin 6 Receptor (IL6R), IL6R (gene 3570)
The assay is described as follows: LTEA_HepaRG_IL6R: Life Technologies and Expression Analysis (LTEA) Assay for Interleukin 6 Receptor (IL6R) using HepaRG (AID 2283510).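 As to AC50: differentiated human HepaRG liver cells in serum-free induction medium.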 In a few lines: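 HepaRG, 48 h exposure, 8-pt half-log series, top 100 uM, 0.5% DMSO vehicle, duplicates. Read-out: TaqMan qRT-PCR of IL6R transcript, housekeeping-gene normalized. Gain or loss fitted relative to DMSO baseline.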

Read-out in assay [13]: Potassium channel subfamily K member 1 (KCNK1), KCNK1 (gene 3775)
The assay is described as follows: LTEA_HepaRG_KCNK1: Life Technologies and Expression Analysis (LTEA) Assay for Potassium channel subfamily K member 1 (KCNK1) using HepaRG (AID 2283511). The procedure, abridged:
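HepaRG, 48 h exposure, 8-pt half-log series top 100 uM, 0.5% DMSO vehicle, duplicates. Readout: KCNK1 transcript by qRT-PCR (Fluidigm array), housekeeping-normalized; bidirectional curve fit relative to DMSO baseline.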

Read-out in assay [14]: Keratin 19 (KRT19), KRT19 (gene 3880)
The assay is described as follows: LTEA_HepaRG_KRT19: Life Technologies and Expression Analysis (LTEA) Assay for Keratin 19 (KRT19) using HepaRG (AID 2283512). In a few lines:
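KRT19 transcript levels, measured by Fluidigm qRT-PCR against three housekeeping genes, are fitted for gain or loss of signal relative to DMSO. Human HepaRG cells receive test chemicals (top 100 uM, half-log steps, 0.5% DMSO) for 48 hours.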

Read-out in assay [15]: JUN Transcription Factor, JUN (gene 3725)
The assay is described as follows: LTEA_HepaRG_JUN: Life Technologies and Expression Analysis (LTEA) Assay for JUN Transcription Factor using HepaRG (AID 2283513). The procedure, abridged:
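HepaRG, 48 h exposure, 8-pt half-log series top 100 uM, 0.5% DMSO, duplicate. JUN mRNA by qRT-PCR (Fluidigm), housekeeping-normalized (ACTB/GAPDH/POLR2A); bidirectional curve fit vs DMSO baseline.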

Read-out in assay [16]: Lipase C (LIPC), LIPC (gene 3990)
Briefly: LTEA_HepaRG_LIPC: Life Technologies and Expression Analysis (LTEA) Assay for Lipase C (LIPC) using HepaRG (AID 2283514). In a few lines: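 HepaRG, 48 h exposure, 8-pt half-log series from 100 uM in 0.5% DMSO, duplicates. Readout: LIPC mRNA by Fluidigm qRT-PCR, housekeeping-normalized (ACTB/GAPDH/POLR2A). Gain or loss fitted bidirectionally against DMSO baseline.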

Read-out in assay [17]: Lipoprotein lipase (LPL), LPL (gene 4023)
The assay is described as follows: LTEA_HepaRG_LPL: Life Technologies and Expression Analysis (LTEA) Assay for Lipoprotein lipase (LPL) using HepaRG (AID 2283515). The procedure, abridged:
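HepaRG, 48 h exposure, 8-pt half-log dilutions from 100 uM, 0.5% DMSO vehicle, duplicates; qRT-PCR (Fluidigm array) of LPL mRNA vs housekeeping genes; bidirectional curve fit relative to DMSO baseline.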

Read-out in assay [18]: MicroRNA 122 (MIR122), gene 406906
Briefly: LTEA_HepaRG_MIR122: Life Technologies and Expression Analysis (LTEA) Assay for MicroRNA 122 (MIR122) using HepaRG (AID 2283516). Also: the transcript read is the microRNA miR-122. In a few lines:
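qRT-PCR read-out (TaqMan, Fluidigm array), normalized to three housekeeping genes; HepaRG cells dosed 48 h at 8 concentrations up to 100 uM in 0.5% DMSO, duplicate; gain or loss fitted against DMSO baseline.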

Read-out in assay [19]: Hypoxia-inducible factor 1-alpha (Homo sapiens) (UniProt Q16665)
The assay is described as follows: LTEA_HepaRG_HIF1A: Life Technologies and Expression Analysis (LTEA) Assay for Hypoxia-inducible factor 1 (HIF1A) Trancription factor using HepaRG (AID 2283503). The procedure, abridged: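 Gain- or loss-of-signal HIF1A mRNA changes are fitted against a DMSO baseline. HepaRG cultures receive eight concentrations, highest 100 uM, for 48 h in serum-free induction medium with 0.5% DMSO.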

Sequence of Hypoxia-inducible factor 1-alpha (Homo sapiens) (Q16665 whole entry, looked up): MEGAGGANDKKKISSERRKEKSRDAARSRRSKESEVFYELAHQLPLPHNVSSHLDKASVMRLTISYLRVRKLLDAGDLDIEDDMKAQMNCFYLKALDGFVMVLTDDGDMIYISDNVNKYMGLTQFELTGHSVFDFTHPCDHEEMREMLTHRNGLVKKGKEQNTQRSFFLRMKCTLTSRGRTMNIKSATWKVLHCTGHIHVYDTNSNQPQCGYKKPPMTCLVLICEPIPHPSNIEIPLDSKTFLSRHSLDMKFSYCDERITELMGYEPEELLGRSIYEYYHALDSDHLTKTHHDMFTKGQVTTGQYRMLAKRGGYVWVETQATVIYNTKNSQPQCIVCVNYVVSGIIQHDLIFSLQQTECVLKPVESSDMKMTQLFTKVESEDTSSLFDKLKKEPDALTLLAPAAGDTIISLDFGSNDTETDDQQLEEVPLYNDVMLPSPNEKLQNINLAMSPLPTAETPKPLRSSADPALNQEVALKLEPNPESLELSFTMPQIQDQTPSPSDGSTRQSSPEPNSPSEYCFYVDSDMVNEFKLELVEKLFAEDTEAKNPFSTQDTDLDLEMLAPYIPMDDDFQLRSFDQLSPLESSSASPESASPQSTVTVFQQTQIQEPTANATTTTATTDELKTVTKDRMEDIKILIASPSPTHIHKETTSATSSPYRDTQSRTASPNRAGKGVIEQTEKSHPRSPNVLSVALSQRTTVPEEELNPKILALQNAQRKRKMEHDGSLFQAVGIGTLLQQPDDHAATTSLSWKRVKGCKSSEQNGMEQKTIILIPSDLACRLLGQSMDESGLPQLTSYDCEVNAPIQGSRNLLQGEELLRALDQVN

`Cc1occc(=O)c1O`: the result in assay [1], in assay [2], in assay [3], in assay [4], in [5] and in [6] was inactive. The compound was classed as inactive in [7], in assay [8], in assay [9], in [10], in [11] and in [12]. Moreover, the compound was classed as inactive in [13], in assay [14], in assay [15], in [16], in assay [17] and in assay [18].
`Cc1c(C)c2c(c(C)c1O)CCC(C)(COc1ccc(CC3SC(=O)NC3=O)cc1)O2` (centres undefined): the AC50 is 23.2 µM (active) in [1]; 93.6 µM (active) in assay [2]; 19.1 µM (active) in assay [3]; 50 µM (active) in [5]; 66.8 µM (active) in assay [19]; 68.5 µM (active) in assay [8]. Further, the AC50 is 50 µM (active) in assay [10]; 88.2 µM (active) in assay [11]; 92.9 µM (active) in assay [12]; 70.9 µM (active) in [15]; 25.1 µM (active) in assay [16]; 4.12 µM (active) in assay [17]. In assay [18], the AC50 is 83.9 µM (active). Also, the outcome in [4], in assay [6], in assay [7], in assay [9], in assay [13] and in [14] was inactive.
Turning to `CC(N)=O`, the compound was classed as inactive in [1], in [2], in [3], in assay [4], in assay [5] and in [6]. For the same compound, the outcome in assay [8], in assay [9], in [10], in assay [11], in assay [12] and in [13] was inactive. Moreover, the outcome in [14], in assay [15], in assay [16], in assay [17] and in assay [18] was inactive.
